Inconclusive results are not listed. Calls of active or inactive are those of the source. Unless noted, calls follow the shape of the dose curve; as a rule, active = well fitted curve in the direction sought with a large enough effect in the repeat runs; inconclusive = weak or mixed curves; inactive = no such curve, though single readings can be large; an effect the other way counts as inactive or inconclusive.
Tests used:
[1] = target: Progesterone receptor (Homo sapiens) (UniProt P06401); assay: qHTS assay to identify small molecule agonists of the progesterone receptor (PR) signaling pathway (AID 1346784; calls by dose curve; also: nearly all actives have a fitted effect of over 30% in size)
Chain of Progesterone receptor (Homo sapiens) (P06401 whole entry, looked up): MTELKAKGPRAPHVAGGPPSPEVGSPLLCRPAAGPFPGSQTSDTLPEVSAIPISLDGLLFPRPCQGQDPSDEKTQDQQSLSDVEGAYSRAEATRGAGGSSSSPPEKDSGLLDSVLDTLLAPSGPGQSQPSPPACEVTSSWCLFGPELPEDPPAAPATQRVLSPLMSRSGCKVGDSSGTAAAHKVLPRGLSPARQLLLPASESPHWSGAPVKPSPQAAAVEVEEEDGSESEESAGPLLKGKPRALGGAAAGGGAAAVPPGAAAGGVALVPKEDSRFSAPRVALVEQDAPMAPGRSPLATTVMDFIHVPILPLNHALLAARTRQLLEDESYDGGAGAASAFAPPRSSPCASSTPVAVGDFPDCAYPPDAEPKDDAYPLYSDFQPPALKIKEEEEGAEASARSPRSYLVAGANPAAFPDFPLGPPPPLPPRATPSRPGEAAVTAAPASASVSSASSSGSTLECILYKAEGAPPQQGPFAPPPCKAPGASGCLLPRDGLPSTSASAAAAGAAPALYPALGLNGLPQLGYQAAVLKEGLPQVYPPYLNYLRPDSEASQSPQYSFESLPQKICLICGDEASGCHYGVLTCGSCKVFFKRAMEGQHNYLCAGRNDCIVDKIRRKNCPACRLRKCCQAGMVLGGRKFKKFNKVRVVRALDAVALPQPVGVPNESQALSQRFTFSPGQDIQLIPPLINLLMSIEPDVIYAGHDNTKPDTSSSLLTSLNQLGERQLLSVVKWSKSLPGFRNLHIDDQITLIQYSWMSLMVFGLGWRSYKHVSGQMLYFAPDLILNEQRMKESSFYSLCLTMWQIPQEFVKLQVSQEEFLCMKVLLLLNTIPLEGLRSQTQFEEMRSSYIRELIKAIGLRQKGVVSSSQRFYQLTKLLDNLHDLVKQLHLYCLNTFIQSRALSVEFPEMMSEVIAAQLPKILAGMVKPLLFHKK
In short: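 PR-UAS-bla HEK 293T cells carrying a UAS-driven beta-lactamase reporter were seeded in medium with 2% charcoal-stripped FBS, preincubated 6 hr at 37C, then exposed to compounds in DMSO for 16 hr; agonism was read by LiveBLAzer B/G FRET fluorescence.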

[2] = target: Progesterone receptor (Homo sapiens) (UniProt P06401); assay: qHTS assay to identify small molecule antagonists of the progesterone receptor (PR) signaling pathway (AID 1346795; active = well fitted inhibition curve with a large enough effect in the signal ratio in the repeat runs, not every such curve was filed as active; the % refers to the signal ratio)
In short: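 PR-UAS-bla HEK293T cells carrying a UAS-driven beta-lactamase reporter were plated in medium with 2% charcoal-stripped FBS and rested 6 hr at 37C. Compounds were added with 1 nM R5020 (final) for 16 hr, then FRET substrate loaded 2 hr at room temperature.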

[3] = qHTS assay to identify small molecule antagonists of the progesterone receptor (PR) signaling pathway - cell viability counter screen (AID 1346798); also: series mostly up to about 92 µM; nearly all actives have a fitted effect of over 50% in size
In short: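 PR-UAS-bla HEK293T cells in medium with 2% charcoal-stripped FBS were treated with compounds plus R5020 for 16 hr at 37C. Cell viability was then read by CellTiter-Glo luminescence after 30 min at room temperature in the same wells.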

[4] = qHTS assay to identify small molecule agonists of the progesterone receptor (PR) signaling pathway - cell viability counter screen (AID 1346799; calls by dose curve; also: nearly all actives have a fitted effect of over 45% in size)
In short: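 PR-UAS-bla HEK293T cells, 3,000 per well in medium with 2% charcoal-stripped FBS, were preincubated 6 hr at 37C, then exposed to compounds for 16 hr; viability was read as CellTiter-Glo luminescence after 30 min at room temperature.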

[5] = qHTS assay to identify small molecule antagonists of the TGF-beta/Smad signaling pathway - cell viability counter screen (AID 1346824); also: nearly all actives have a fitted effect of over 50% in size
In short: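 SBE-bla HEK 293T cells were plated overnight at 37 C, then given compounds in DMSO plus TGF-beta1 (added as 0.25 ng/mL solution) for 5 hr. After the bla read, CellTiter-Glo was added to the same wells and luminescence read after 30 min at room temperature.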

[6] = qHTS assay to identify small molecule agonists of the TGF-beta/Smad signaling pathway - cell viability counter screen (AID 1346829); also: top concentration of the series differs between compounds; nearly all actives have a fitted effect of over 45% in size
In short: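 HEK 293T SBE-bla line, 5 hr compound exposure at 37 C, multiplexed CellTiter-Glo viability read by luminescence.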

[7] = qHTS assay to identify small molecule agonists of the TGF-beta/Smad signaling pathway (AID 1346859; active = well fitted activation curve with a large enough effect in the signal ratio in the repeat runs, not every such curve was filed as active; the % refers to the signal ratio; also: series mostly up to about 77 µM)
In short: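 HEK 293T cells stably carrying a beta-lactamase reporter driven by the Smad binding element were seeded overnight, exposed to DMSO-dissolved compounds for 5 hr at 37 C, 5% CO2, then loaded with FRET substrate for 2 hr at room temperature.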

[8] = target: Thyrotropin-releasing hormone receptor (Homo sapiens) (UniProt P34981); assay: qHTS assay to identify small molecule antagonists of the thyrotropin-releasing hormone receptor (TRHR) signaling pathway (AID 1346877; active = well fitted inhibition curve with a large enough effect in the repeat runs, not every such curve was filed as active; also: series mostly up to about 51 µM)
Chain of Thyrotropin-releasing hormone receptor (Homo sapiens) (P34981 whole entry, looked up): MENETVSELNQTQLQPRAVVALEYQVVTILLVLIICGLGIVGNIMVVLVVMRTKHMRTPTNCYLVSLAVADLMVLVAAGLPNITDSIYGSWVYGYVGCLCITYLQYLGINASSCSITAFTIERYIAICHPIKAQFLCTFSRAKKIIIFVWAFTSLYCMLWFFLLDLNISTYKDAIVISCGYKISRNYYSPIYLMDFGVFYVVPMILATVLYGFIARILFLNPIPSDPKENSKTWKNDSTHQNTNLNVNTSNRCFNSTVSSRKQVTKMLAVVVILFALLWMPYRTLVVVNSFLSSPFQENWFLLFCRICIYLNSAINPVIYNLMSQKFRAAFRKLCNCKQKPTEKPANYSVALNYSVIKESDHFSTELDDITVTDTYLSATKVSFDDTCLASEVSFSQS
In short: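 Following an 18 h incubation at 37 °C and a 2 h calcium dye load, TRHR-HEK293 cells were exposed to compound (5 min, room temperature) and challenged with TRH, 1 nM final.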

[9] = target: Thyrotropin-releasing hormone receptor (Homo sapiens) (UniProt P34981); assay: qHTS assay to identify small molecule agonists of the thyrotropin-releasing hormone receptor (TRHR) signaling pathway (AID 1346891; calls by dose curve; also: potency is read from the fitted curve at half-maximal effect; as to activation: series mostly up to about 58 µM)
In short: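 TRHR-expressing HEK293 cells were plated 18 h at 37 °C/5% CO2, loaded with calcium dye 2 h at 37 °C, then given compound in DMSO; fluorescence was read kinetically for 3 min at 1 s intervals.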

Measured: Potency

CNCCO
inactive: all assays above

CC1=NN(c2cccc(S(=O)(=O)O)c2)C(=O)C1
not listed: [3] | [4]
inactive: all other assays above

CC(C#N)(CCC(=O)O)N=NC(C)(C#N)CCC(=O)O (stereo not given)
inactive: all assays above

COC(=O)C1=C(C)NC(C)=C(C(=O)OC(C)C)C1c1cccc2nonc12 (stereo not given)
inactive: [1] | [5] | [6] | [7]

CC(C(=O)O)c1cccc(Oc2ccccc2)c1 (stereo not given)
inactive: all assays above

NC(=O)N[C@@H](CCC(=O)O)C(=O)O
not listed: [6] | [8] | [9]
inactive: all other assays above

CCCCCCC1CCC(=O)O1 (stereo not given)
inactive: all assays above

COCCOC[C@H](CC1(C(=O)NC2CCC(C(=O)O)CC2)CCCC1)C(=O)Oc1ccc2c(c1)CCC2 (stereo not given in full)
active: [9] 11 µM
not listed: [8]
inactive: all other assays above

CO[C@@]1(NC(=O)CSC[C@@H](N)C(=O)O)C(=O)N2C(C(=O)O)=C(CSc3nnnn3C)CS[C@@H]21
inactive: all assays above

O=C(O)CCCC[P+](c1ccccc1)(c1ccccc1)c1ccccc1
not listed: [5] | [8] | [9]
inactive: all other assays above

C=C(C)C(=O)OCCOCCOCCOCCOC(=O)C(=C)C
not listed: [2]
inactive: all other assays above

CC(C)CCCO
not listed: [4] | [5]
inactive: all other assays above

O=[N+]([O-])c1cncn1CCN1CCOCC1
inactive: all assays above

— PubChem BioAssay (Tox21)
